Experimental data from ChEMBL document CHEMBL3988442, “University of Dundee, Small-Polar-MMV Screening Library” (2021).
Screen size: about 48,000 compounds; about 13,000 (27%) showed an effect of 50% or more. The list shows a part of the results.

Tested on: Wolbachia pipientis
Test: Anti-Wolbachia Cell-Based Screen
Type: functional
Design: scale not given: in the data most compounds retested in dose-response had high values
Settings: 5 µM

Compared with `COc1ccc(CNC(=O)NC2CCN(CC(F)F)CC2)cc1C`, `COc1ccc(CNC(=O)CCn2cc(C)cn2)cc1C` is lower in “Percent Effect” value: 8.282% for the first, -6.428% for the second.

Going from `CSc1cccc(CC(=O)N[C@@H]2CCNC[C@H]2O)c1` to `Cl.NCC1CCCCN1C(=O)Cc1ccc(F)c(F)c1` (configuration not stated), the “Percent Effect” value falls from -1.267% to -20.4%.

First: Cn1cnnc1C1CCCN(C(=O)c2cc(-c3ccccc3)on2)C1 (configuration not stated)
Second: Cn1cnnc1C1CCCN(C(=O)c2cnc3ccccc3n2)C1 (configuration not stated)
The “Percent Effect” value of the first is higher: 103.3% for the first, -5.928% for the second.

Compared with `Cn1cnnc1C1CCCN(C(=O)c2ccccn2)C1` (configuration not stated), `Cn1cnnc1C1CCCN(C(=O)NCc2ccccn2)C1` (configuration not stated) is lower in “Percent Effect” value: 140.5% for the first, 107.2% for the second.

Going from `Cn1cnnc1C1CCCN(C(=O)NCCc2ccccn2)C1` (configuration not stated) to `c1ccc(-c2nnc([C@H]3CCN(C4CCC4)C3)o2)cc1`, the “Percent Effect” value falls from -4.673% to -5.137%.

Going from `c1cc(-c2ccc3c(c2)CCC32CCNCC2)ccn1` to `c1cc(-c2nnc([C@H]3CCN(C4CCCCC4)C3)o2)ccn1`, the “Percent Effect” value falls from -7.075% to -11.18%.

First: CC1(C)Cc2c(cnn2-c2cccc(F)c2)C(NC2CCSCC2)C1 (configuration not stated)
Second: O=C(NCC1(N2CCOCC2)CCSC1)Nc1ccccn1 (configuration not stated)
The “Percent Effect” value of the first is lower: 7.076% for the first, 27.17% for the second.

Compared with `CCCn1cc(-c2cc(C(=O)N(C)C)c3ccc(OC)cc3n2)cn1`, `CCCn1cc(-c2cc(C(=O)N(C)C)c3ccc(C)cc3n2)cn1` is higher in “Percent Effect” value: 91.31% for the first, 103.4% for the second.

Compared with `CO[C@H]1CNC[C@@H]1NC(=O)c1cc(C)nc2c(C)c(C)ccc12`, `Cc1cc(C(=O)NCc2csc(N(C)C)n2)c2ccc(C)c(C)c2n1` is higher in “Percent Effect” value: -8.867% for the first, 2.506% for the second.

Going from `CN(C)C(=O)c1cc(-c2cnc(N)nc2)nc2cc(F)ccc12` to `COc1ccc2c(C(=O)N(C)C)cc(-c3cnc(N)nc3)nc2c1`, the “Percent Effect” value falls from 2.349% to -11.66%.

Going from `Cc1ccc2c(C(=O)N(C)C)cc(-c3cnn(CCO)c3)nc2c1C` to `CCCn1cc(-c2cc(C(=O)N(C)C)c3cccc(C)c3n2)cn1`, the “Percent Effect” value falls from 115.7% to 108.4%.

Going from `COc1ccc2nc(C3CC3)cc(C(=O)NCC(=O)N(C)C)c2c1` to `Cc1ccc2nc(-c3cnc(N)nc3)cc(C(=O)N(C)C)c2c1`, the “Percent Effect” value rises from -4.105% to -1.148%.

Compared with `Cc1cc(C)c2c(C(=O)N(C)C)cc(-c3cnc(N)nc3)nc2c1`, `COc1c(C)cnc(CN(C)C(=O)c2cccnc2N(C)C)c1C` is lower in “Percent Effect” value: -4.473% for the first, -5.056% for the second.

Going from `Cc1ccc(-c2nc(CNCCn3cccn3)cs2)o1` to `Cc1ccc(=O)n(Cc2csc(N(C)C3CC3)n2)n1`, the “Percent Effect” value rises from -0.9463% to 2.512%.

First: CN(Cc1cccs1)c1nc2c(cnn2C(C)(C)C)c(=O)[nH]1
Second: CC(=O)N(C)c1nc(Cn2nnnc2C(C)(C)C)cs1
The “Percent Effect” value of the first is lower: -5.539% for the first, 75.49% for the second.

Compared with `CSCCc1n[nH]c2c1CN(S(=O)(=O)c1c(C)nn(C)c1C)CC2`, `CCCc1nc(N2CCCC(CCOC)C2)c2cnn(C)c2n1` (configuration not stated) is higher in “Percent Effect” value: -3.086% for the first, 105.9% for the second.

Compared with `Cc1ccc(C(C)NC(=O)Nc2ccccc2CN2CCOCC2)o1` (configuration not stated), `Cc1ccc(Oc2ncccc2CNS(=O)(=O)N2CCOCC2)cn1` is higher in “Percent Effect” value: 2.687% for the first, 3.348% for the second.

Going from `O=C(Cc1ccccc1F)N1CCC[C@@H]1Cn1c(=O)oc2ccccc21` to `COC[C@@]12CCO[C@@H]1CCN(C(=O)Cc1ccccc1F)C2`, the “Percent Effect” value falls from 111.4% to 7.252%.

First: COc1nc2c(cc1C(=O)NCc1nc(CSC)no1)CCC2
Second: CCc1noc(CN(CC(=O)N2CCCCC2)c2ccc(C)cc2)n1
The “Percent Effect” value of the first is lower: -10.56% for the first, 0.4396% for the second.

Compared with `Cc1noc(CN2CCN(c3cncc(Cl)n3)CC2)n1`, `Cc1nc(CN2CCN(c3cncc(Cl)n3)CC2)no1` is lower in “Percent Effect” value: 120% for the first, 85.67% for the second.

Going from `Cc1cn2nc(N3CCCN(Cc4noc(C)n4)CC3)sc2n1` to `Cc1nc(CN2CCN(c3ccc(Cl)cn3)CC2)no1`, the “Percent Effect” value rises from 4.27% to 102.8%.

Going from `Cc1noc(CN2CCN(CC(C)O)CC2)n1` (configuration not stated) to `Cc1noc(CN2CCN(CCO)CC2)n1`, the “Percent Effect” value falls from 16.1% to -2.451%.

Going from `Cc1nc(CN2CCN(Cc3nccn3C)CC2)no1` to `CC(=O)N(C)c1nc(CN2CCN(Cc3nccn3C)CC2)cs1`, the “Percent Effect” value falls from 1.161% to -41.34%.

First: Cc1nc(CN2CCN(c3ncnc4ccccc34)CC2)no1
Second: Cc1nc(CN2CCN(C(=O)CCc3cccc(Cl)c3)CC2)no1
The “Percent Effect” value of the first is lower: -20.36% for the first, 2.234% for the second.

Compared with `CC(C)(C)NC(=O)C1CSCN1S(=O)(=O)c1ccccc1F` (configuration not stated), `CC(=O)N(c1ccc(F)cc1)c1nc(CN2CCCC2C(C)C)cs1` (configuration not stated) is lower in “Percent Effect” value: -0.6778% for the first, -4.339% for the second.

Going from `CCN(CC)CC(=O)Nc1ccc(-n2ccc(C(N)=O)n2)cc1` to `Cn1cccc(NC(=O)NCCc2cccc(O)c2)c1=O`, the “Percent Effect” value rises from -9.684% to 2.871%.

Going from `c1cc(C2CN(C3CCCCC3)C2)n[nH]1` to `c1cc(C2CN(C3CCCC3)C2)n[nH]1`, the “Percent Effect” value rises from 79.34% to 154.3%.

Going from `Clc1ccc(-c2nnc([C@H]3CCN(C4CCCCC4)C3)o2)cc1` to `c1ccc(Cc2nnc([C@H]3CCN(C4CCCCC4)C3)o2)cc1`, the “Percent Effect” value falls from 11.2% to 3.661%.

Compared with `c1cc(C2CCN(C3CCCCC3)C2)n[nH]1` (configuration not stated), `FC(F)(F)c1ccc2nc([C@H]3CCN(C4CCCCC4)C3)[nH]c2c1` is lower in “Percent Effect” value: 99.9% for the first, 3.029% for the second.

First: F[C@@H]1CN(C2CCC2)C[C@@H]1OCc1nc2ncccc2[nH]1
Second: COc1ncccc1C(=O)N1CCn2c(COCC3CC3)cnc2C1C (configuration not stated)
The “Percent Effect” value of the first is higher: 0.839% for the first, -2.491% for the second.

Compared with `CC(=O)N(CCC(=O)NC1(C#N)CCC1)Cc1ccccc1`, `CC(C#N)CSc1ccccc1NCC(=O)NCc1ccccc1` (configuration not stated) is higher in “Percent Effect” value: -20.67% for the first, 17.5% for the second.

Compared with `Oc1ccc([C@H]2Oc3cc(O)cc(O)c3C[C@@H]2O)cc1`, `COCc1cnc2n1CCN(C(=O)c1cnc3ccccc3c1)C2C` (configuration not stated) is lower in “Percent Effect” value: 2.317% for the first, -17.18% for the second.

Going from `CN(C)C(=O)Cc1nc(CN2CCn3c(nnc3C3CC3)C2)cs1` to `CC(=O)N(C)c1nc(Cn2nnnc2C2CCCC2)cs1`, the “Percent Effect” value rises from 2.901% to 98.73%.

Compared with `CNC(=O)c1ccc(=O)n(Cc2csc(N(C)C(C)=O)n2)c1`, `CCc1nnnn1Cc1csc(N(C)C(C)=O)n1` is higher in “Percent Effect” value: 1.068% for the first, 97.38% for the second.

Going from `CCN(C(C)=O)c1nc(CN2CCN(c3nccs3)CC2)cs1` to `CC(=O)N(C)c1nc(CN2CCN(c3nccs3)CC2)cs1`, the “Percent Effect” value rises from -119% to -57.57%.

Compared with `CC(=O)N(c1ccc(C)cc1)c1nc(CN2CCCCC2C)cs1` (configuration not stated), `CC(=O)N(C)c1nc(Cn2nnnc2C(C)C)cs1` is higher in “Percent Effect” value: 5.84% for the first, 102.4% for the second.

Going from `CN(CCCNC(=O)Nc1ccc(C#N)cc1)CC(F)(F)F` to `CCCN(c1ccccc1C(=O)O)S(=O)(=O)c1cccc2cccnc12`, the “Percent Effect” value falls from 3.488% to -16.07%.

Going from `Cc1noc(CCNC(=O)C2CSCN2C(=O)C2CCCC2)n1` (configuration not stated) to `CC(C)c1noc(CC[C@@H]2CCCN3CCCC[C@H]23)n1`, the “Percent Effect” value rises from 1.723% to 17.3%.

Compared with `CC(C)N1CCC(CC(=O)NCC2OCCc3ccccc32)CC1` (configuration not stated), `CC1c2ncc(COCC3CCOCC3)n2CCN1C(=O)c1ccoc1` (configuration not stated) is higher in “Percent Effect” value: -17.34% for the first, 2.746% for the second.

First: CC(C)(O)CN1CCN(C(=O)COCC2CC2)CC1
Second: Cc1ncoc1C(=O)N1CCn2c(COCC3CC3)cnc2C1C (configuration not stated)
The “Percent Effect” value of the first is higher: 6.995% for the first, -11.18% for the second.

Compared with `CCOCc1cnc2n1CCN(C(=O)Cc1cccs1)C2C` (configuration not stated), `CCOCc1cnc2n1CCN(C(=O)Cc1ccco1)C2C` (configuration not stated) is lower in “Percent Effect” value: 1.059% for the first, -11.07% for the second.

Compared with `CCOCc1cnc2n1CCN(C(=O)c1cccc3c1OCCO3)C2C` (configuration not stated), `CCOCc1cnc2n1CCN(C(=O)c1ccoc1C)C2C` (configuration not stated) is higher in “Percent Effect” value: 83.71% for the first, 98.54% for the second.

Going from `COCc1cnc2n1CCN(C(=O)c1oc3ccccc3c1C)C2C` (configuration not stated) to `COCc1cnc2n1CCN(C(=O)c1cc3ccccc3o1)C2C` (configuration not stated), the “Percent Effect” value falls from -7.418% to -14.51%.

Compared with `CCOCc1cnc2n1CCN(C(=O)c1ccccc1)C2C` (configuration not stated), `CCOCc1cnc2n1CCN(C(=O)c1cn(C)c3ccccc13)C2C` (configuration not stated) is lower in “Percent Effect” value: 105.6% for the first, 101.9% for the second.

Going from `COCc1cnc2n1CCN(C(=O)c1cn(C)c3ccccc13)C2C` (configuration not stated) to `O=C(c1ccc(Cl)cn1)N1CCC(COCc2ccccc2)C1` (configuration not stated), the “Percent Effect” value falls from 101.2% to 7.677%.

Going from `c1ccc2sc(N3CCCN(c4ncnc5c4CCNC5)CC3)nc2c1` to `COCCN1CCN(c2nc(C3CCCC3)nc3c2cnn3C)CC1`, the “Percent Effect” value rises from -7.795% to 8.561%.

First: CC(NCCNS(=O)(=O)c1cccc(Cl)c1)C1CCOCC1 (configuration not stated)
Second: CCCN1CCN(Cc2cccc(OCC(N)=O)c2)[C@H]2CS(=O)(=O)C[C@H]21
The “Percent Effect” value of the first is lower: -16.43% for the first, -4.749% for the second.

Going from `CCOc1ccc(C(=O)NCc2ccnc(N3CCCC3)c2)cn1` to `CCc1nc(N2CCCC(CCCOC)C2)c2cnn(C)c2n1` (configuration not stated), the “Percent Effect” value rises from -6.067% to 108.6%.

First: CC(C)(C)c1nc(CN(CCC2CCCCC2)CC(N)=O)no1
Second: CCc1noc(CN(CCC2CCCCC2)CC(N)=O)n1
The “Percent Effect” value of the first is higher: 228.2% for the first, 163.4% for the second.

Going from `CC(C)c1noc(CN(CCC2CCCCC2)CC(N)=O)n1` to `CC(=O)N1CCCCCC1C1CCN(Cc2nc(C(C)C)no2)CC1.Cl` (configuration not stated), the “Percent Effect” value falls from 116.2% to 9.412%.

Going from `CN(Cc1noc(C(C)(C)C)n1)CC1CCN(CCO)CC1` to `CC(C(=O)NC1CCCC1)S(=O)(=O)Cc1noc(C(C)(C)C)n1` (configuration not stated), the “Percent Effect” value rises from -10.5% to 6.849%.

Compared with `C=C(C)CN(CC)Cc1nc(CC)no1`, `CCc1nc(N2CCN(CCOC)CC2)c2cnn(C)c2n1` is lower in “Percent Effect” value: 1.944% for the first, 1.381% for the second.

Compared with `CCC1CN(C(=O)c2cc(C(C)=O)c(C)[nH]c2=O)CCN1C(C)C` (configuration not stated), `COCC1CCN(c2nc(C(C)(C)C)nc3c2cnn3C)C1` (configuration not stated) is lower in “Percent Effect” value: 0.5617% for the first, -4.471% for the second.

With `CCCc1nc(N2CCC(CCO)CC2)c2cnn(C)c2n1` the “Percent Effect” value was -6.253%.
